The list is not random: actives were taken first. Their share in the collection is about 7.4%.
PD-1 reversal: activators reversing PD-1 mediated T-cell inhibition. primary human CD4 T cells, PD-L1 beads, CellTiter-Glo 96 h. activation, % (test concentration not listed). 29,000 tested, under 10 active; call rule not given here
NOMO-1 viab: STK33 inhibitor candidate reducing NOMO-1 cell viability; NOMO-1 AML viability, CellTiter-Glo luminescence, 72 h; inhibition, % (no concentration beside the values); actives 7.5% (n = 37,000); AID 2330; in the data active means inhibition above about 80%
Hedgehog inh: blocks Sonic Hedgehog signaling; Shh-LIGHT2 Gli-luciferase reporter, 30 h; inhibition, % (no concentration beside the values); actives 2.1% (n = 22,000);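 active means mean inhibition across valid replicates above about 65%, limit read from the data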;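 further: pathway switched on by Shh-conditioned medium diluted 1 in 25 in low serum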
MITF inh: MITF inhibition. actives 0.28% (n = 37,000). inhibition, % (no concentration beside the values). TRPM1 promoter luciferase, luminescence, 24 h; in the data active means inhibition above about 85%;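 further: human melanocyte line stably carrying TRPM1 promoter luciferase reporter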
YB-1 expression: YB-1 expression inhibition. AID 434959. U2OS, qRT-PCR YB-1 vs CDIP delta delta Cp, 16 h; hits give high values; zero = DMSO, each unit about twofold. actives 0.37% (n = 30,000). delta delta Cp (YB-1 minus CDIP) (test concentration not listed);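 active means delta delta Cp rounded down to an integer at or above 3, about 3 SD of DMSO wells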;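 further: higher means less YB-1 transcript or more CDIP transcript relative to DMSO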
Numbers stand for hits; . = inactive; / = no result given.

SMILES	PD-1 reversal	NOMO-1 viab	Hedgehog inh	MITF inh	YB-1 expression
C[C@@H]1CN([C@@H](C)CO)C(=O)c2cc(N(C)C)ccc2O[C@@H]1CN(C)Cc1ccc(Cl)c(Cl)c1	.	.	.	.	.
C[C@H]1CN([C@@H](C)CO)C(=O)Cc2cc(NS(C)(=O)=O)ccc2O[C@@H]1CN(C)Cc1ccc(Oc2ccccc2)cc1	.	.	.	.	.
CC1(C)Cc2nc3sc4c(SCC(=O)NCc5ccccc5)ncnc4c3cc2CO1	.	119	/	.	/
Cc1ccc(-c2csc3nc4c5ccccc5c(NCCCN5CCOCC5)nn4c(=O)c23)cc1	.	114	/	.	/
COc1ccc(-c2nnc(SCC(=O)Nc3ccc4cn[nH]c4c3)n2-c2ccc(Cl)cc2)cc1	.	.	/	.	/
COc1cc(-c2nc3sc4c(c3c(=O)[nH]2)CCCC4)cc(Br)c1OCC(=O)O	/	.	/	.	/
C[C@@H]1CN([C@H](C)CO)C(=O)c2cccc(NC(=O)Nc3cccc4ccccc34)c2O[C@@H]1CN(C)Cc1ccc(C(F)(F)F)cc1	.	98	.	.	.
COc1cccc2cc(-c3nnc(SCC(=O)Nc4ccc5ccccc5c4)n3C)oc12	.	.	/	.	/
C[C@H](CO)N1C[C@H](C)[C@H](CN(C)Cc2ccc(-c3ccccc3)cc2)Oc2c(NC(=O)Nc3ccc(C(F)(F)F)cc3)cccc2C1=O	.	82	.	.	.
Cc1nc(-c2ccccc2)sc1C(=O)C1C(=O)C(=O)N(CCN(C)C)C1c1ccccc1 (configuration not stated)	/	.	/	.	/
CCOC(=O)CN1C(=O)C2(C(C#N)=C(N)Oc3n[nH]c(C)c32)c2ccccc21 (configuration not stated)	.	.	.	.	.
O=C(Oc1ccc(N(Cc2cccs2)C2=NS(=O)(=O)c3ccccc32)cc1)c1ccccc1	.	.	.	.	.
COc1ccc(OC)c(NS(=O)(=O)c2cc(OC)ccc2OC)c1	.	.	/	.	/
COc1ccc(C(OC(=O)c2ccccc2)c2nccc3ccccc23)cc1 (configuration not stated)	.	105.4	/	.	.
COc1ccc(NC(=O)Nc2ccc3c(c2)C(=O)N([C@@H](C)CO)C[C@@H](C)[C@H](CN(C)Cc2ccc(-c4ccccc4)cc2)O3)cc1	.	97.1	.	.	.
C=CCOC1=NC2C(C(=O)N(C)C(=O)N2C)N1C (configuration not stated)	.	.	.	.	.
C[C@H](CO)N1C[C@H](C)[C@H](CN(C)Cc2ccc(Oc3ccccc3)cc2)Oc2ccc(NC(=O)CCC(F)(F)F)cc2C1=O	.	114	.	.	.
C=C1C(=O)O[C@@H]2/C=C(\CO)CCC/C(C)=C/[C@H](O)C12 (some centres not stated)	.	116	.	.	.
Cc1ccc(S(=O)(=O)Nc2ccc3c(c2)C(=O)N([C@H](C)CO)C[C@H](C)[C@@H](CN(C)C(=O)Nc2ccc(C(F)(F)F)cc2)OCCCC[C@@H](C)O3)cc1	/	.	.	.	.
Cc1ccc(C)c(NC(=O)C(C)n2nc(C)c([N+](=O)[O-])c2C)c1 (configuration not stated)	.	.	/	.	/
C[C@@H]1CN([C@H](C)CO)C(=O)Cc2cc(NS(=O)(=O)c3ccc(F)cc3)ccc2O[C@@H]1CN(C)Cc1ccc(Oc2ccccc2)cc1	.	115	.	.	.
C[C@@H]1CN([C@H](C)CO)C(=O)c2cccc(NS(=O)(=O)c3cccs3)c2O[C@H]1CN(C)C(=O)NC1CCCCC1	.	.	.	.	.
Clc1ccc(-c2cnc3n2CCC3)cc1Cl	.	112	/	.	.
C[C@@H]1CN([C@H](C)CO)C(=O)Cc2cc(NC(=O)Nc3ccc(F)cc3)ccc2O[C@H]1CN(C)Cc1ccc2c(c1)OCO2	.	.	.	.	.
C[C@@H]1CN([C@@H](C)CO)C(=O)c2cccc(NC(=O)Nc3ccc4c(c3)OCO4)c2O[C@H]1CN(C)S(=O)(=O)c1ccc(F)cc1	/	.	.	.	.
SMILES	PD-1 reversal	NOMO-1 viab	Hedgehog inh	MITF inh	YB-1 expression
C[C@@H]1CN([C@H](C)CO)C(=O)c2cc(NS(=O)(=O)c3ccc(Cl)cc3)ccc2O[C@@H]1CN(C)Cc1ccc(C(=O)Nc2ccccc2N)cc1	.	109.0	/	.	.
C[C@@H]1CN([C@H](C)CO)C(=O)c2cccc(NC(=O)c3ccc(-c4nccs4)cc3)c2O[C@H]1CN(C)Cc1ccc(Cl)c(Cl)c1	.	106	.	.	.
COc1cc([C@@H]2c3cc4c(cc3[C@@H](O[C@@H]3O[C@@H]5CO[C@@H](C)O[C@H]5[C@H](O)[C@H]3O)[C@H]3COC(=O)[C@H]23)OCO4)cc(OC)c1O	/	117	.	.	.
CCSC1=C(C#N)C(c2cccs2)C(C(=O)Nc2ccccc2)=C(C)N1 (configuration not stated)	.	.	.	.	.
Cc1ccc(S(=O)(=O)N(C)C[C@H]2Oc3c(NC(=O)Nc4ccc5c(c4)OCO5)cccc3C(=O)N([C@H](C)CO)C[C@H]2C)cc1	.	.	.	.	.
Cc1ccc(NC(=O)CN(c2cc(Cl)c(Cl)cc2Cl)S(C)(=O)=O)cc1	.	.	/	.	/
C[C@@H]1O[C@@H](O[C@H]2[C@H](O[C@H]3CC[C@@]4(C)C(CC[C@]5(C)C4CC=C4C6CC(C)(C)CC[C@]6(C(=O)O[C@@H]6O[C@H](CO[C@@H]7O[C@H](CO)[C@@H](O[C@@H]8O[C@@H](C)[C@H](O)[C@@H](O)[C@H]8O)[C@H](O)[C@H]7O)[C@@H](O)[C@H](O)[C@H]6O)CC[C@]45C)C3(C)C)OC[C@H](O)[C@@H]2O)[C@H](O)[C@H](O)[C@H]1O (some centres not stated)	/	/	.	/	.
COC(=O)c1cc(C)nc(Sc2ccccc2NC(=O)Nc2ccc(Cl)cc2)n1	.	109	.	.	.
Cc1cc(C)nc(SCC(O)COc2ccc(Cl)cc2)n1 (configuration not stated)	/	.	/	.	/
Cc1cc(C)c2c(n1)sc1c(Sc3nnc(-c4ccncc4)o3)ncnc12	.	.	/	.	.
Cc1noc(C)c1S(=O)(=O)Nc1ccc2c(c1)C(=O)N([C@H](C)CO)C[C@@H](C)[C@@H](CN(C)Cc1ccc(C(=O)Nc3ccccc3N)cc1)O2	.	108	/	.	.
C[C@H](CO)N1C[C@H](C)[C@H](CN(C)Cc2ccc(Oc3ccccc3)cc2)Oc2ccc(NC(=O)Nc3ccc(F)cc3)cc2CC1=O	.	98	.	.	.
C[C@H](CO)N1C[C@H](C)[C@H](CN(C)Cc2ccc(C(=O)Nc3ccccc3N)cc2)Oc2ccc(NS(=O)(=O)c3ccc(Cl)cc3)cc2C1=O	.	96.3	/	.	.
COc1cc2c(c(OC)c1OC)-c1cc3c(cc1C[C@H]1C(=O)OC[C@@H]1C2)OCO3	.	106	.	.	.
CNC[C@@H]1Oc2ccc(NC(=O)CCN3CCOCC3)cc2CC(=O)N([C@H](C)CO)C[C@H]1C	.	.	.	.	9.51
C[C@H]1CN([C@@H](C)CO)C(=O)c2cc(NC(=O)Cc3ccccc3)ccc2O[C@@H]1CN(C)Cc1ccc2c(c1)OCO2	.	.	.	.	.
Cc1cc(Oc2coc3cc(OCC(=O)Nc4ccccc4F)ccc3c2=O)cc(C)c1Cl	.	.	/	.	/
Cc1ccc(S(=O)(=O)N(C)C[C@@H]2Oc3ccc(NC(=O)Nc4ccc(C(F)(F)F)cc4)cc3CC(=O)N([C@@H](C)CO)C[C@@H]2C)cc1	.	115	.	.	.
Cc1ccc(S(=O)(=O)Nc2ccc3c(c2)CC(=O)N([C@H](C)CO)C[C@@H](C)[C@H](CN(C)CC2CCCCC2)O3)cc1	.	84	.	.	.

Bioassay records from PubChem BioAssay.
